Source: PubChem BioAssay
Activity calls are given as the source filed them.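 Rule for the calls, unless noted: active = inhibition above 20% together with a positive visual image hit; inconclusive = visual image hit but inhibition not above 20%; inactive = no visual image hit.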

Columns and labels:
[1] = inhibitors of TNFa-induced NFkB p65 translocation, primary screen, imaging, HUVEC, MLSMR starter and 10KST1 sets (AID 438); settings: HUVEC TNFa-induced p65 nuclear translocation; cell count: measured here: nuclei count (cytotoxicity indicator), at 2.08 µM unless noted; inhibition: at 2 µM, stronger effect = higher value unless noted;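 note: compound added about 3h40 before a 20 min TNFalpha stimulation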;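 for inhibition: signal is the nuclear over cytoplasmic p65 intensity ratio per well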
[2] = reduction of polyQ htt aggregates in cells – imaging, exon1htt(103Q)mCFP cells, high-content imaging, primary screen (AID 483;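 active = visual image review flags a hit and inhibition of aggregation exceeds 20%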;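 note: compound exposure lasted 3 days before fixation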;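 for nuclei count: percent of the per-plate median nuclei count of sample wells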); settings: exon1htt(103Q)mCFP cell line, aggregate imaging, at 2 µM; inhibition of aggregation: stronger effect = higher value; nuclei count: measured here: cell count, toxicity
[3] = endothelial E-selectin expression blockers – imaging, HUVEC, immunofluorescence, MLSMR starter and 10KST1 sets, primary screen (AID 487;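 active = visually confirmed hit in the image check and inhibition above 20%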;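 for inhibition: signal is fraction of cell area covered by stained E-selectin grains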;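 for nuclei count: 100% = median nuclei count of all wells on the same plate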); settings: HUVEC TNFalpha-induced E-selectin immunofluorescence imaging, at 2 µM; inhibition: stronger effect = higher value; nuclei count: measured here: cell number, toxicity
[4] = target: Voltage-gated potassium channel subunit beta-2 (Rattus norvegicus) (UniProt P62483); test: inhibitors of rat Kvbeta2 reductase activity – biochemical, NADPH fluorescence, primary screen (AID 622;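 active = fluorescence slope higher than the sample average by over 3 SD, cut at about -0.22 in these data, passing the limit was not always enough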;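 note: slope of raw intensity against log time taken from 70 to 1610 s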); settings: recombinant KvBeta, 4-cyanobenzaldehyde reduction, at 10 µM, stronger effect = higher value
[5] = target: Voltage-gated potassium channel subunit beta-2 (Rattus norvegicus) (UniProt P62483); test: enhancers of rat Kvbeta2 NADPH turnover – biochemical, NADPH fluorescence, primary screen (AID 623;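 active = NADPH fluorescence slope more negative than the mean of all samples by about 3 SD, 99.7% confidence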;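 note: fluorescence intensity change per second fitted from 20 to 320 s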); settings: Recombinant KvBeta, NADPH fluorescence decrease slope, 10 min; at 10 µM; stronger effect = lower value
[6] = target: Muscarinic acetylcholine receptor M4 (Homo sapiens) (UniProt P08173); test: M4-linked GIRK flux change, two-sided – cell-based, HEK293 M4/GIRK, thallium flux, BTC-AM, M4 allosteric agonist project, primary screen (AID 625;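 active = fluorescence slope after compound addition differing from the mean of all tested samples at 99.7% confidence, mostly higher but some lower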;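 note: thallium influx through GIRK channels coupled to M4 in HEK293 cells with BTC-AM dye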); settings: at 10 µM, actives lie on both sides
[7] = blockers of RIG-like receptor reporter activation – cell-based, Sendai virus stimulus, luciferase, 10K MLSCN set, TLR/RLR signaling modifier project, primary screen (AID 602276;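 active = inhibition at or above 50% at 10 µM; inactive = inhibition below 50%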;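 note: firefly luciferase from ISG56 promoter only with Renilla not read in this screen; 0% = Sendai virus plus DMSO and 100% = medium plus DMSO without virus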); settings: HEK293 RL24 IRF3 luciferase reporter, at 10 µM, stronger effect = higher value
[8] = TLR3 IRF3 reporter activation blockers – cell-based, poly I:C stimulus, luciferase, 10K MLSCN set, primary screen (AID 602277;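 active = inhibition of the reporter signal at or above 50%; inactive = inhibition below 50%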); settings: HEK293-TLR3 RL24 IRF3 luciferase reporter, at 10 µM, stronger effect = higher value
[9] = loss of swimming-algae plug formation – whole organism, Chlamydomonas reinhardtii, WT vs cilia-less mutant, absorbance, 96-well, primary screen (AID 463189;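 active = inhibition at or above 50% relative to wild type and mutant plate controls; inactive = inhibition below 50%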;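 note: 0% = wild type cc124 cells in DMSO and 100% = ciliumless bld1 mutant cells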); settings: Chlamydomonas reinhardtii gravitaxis, OD600 absorbance, 2 days; at 10 µM; stronger effect = higher value

Chain of Muscarinic acetylcholine receptor M4 (Homo sapiens) (P08173 whole entry, looked up): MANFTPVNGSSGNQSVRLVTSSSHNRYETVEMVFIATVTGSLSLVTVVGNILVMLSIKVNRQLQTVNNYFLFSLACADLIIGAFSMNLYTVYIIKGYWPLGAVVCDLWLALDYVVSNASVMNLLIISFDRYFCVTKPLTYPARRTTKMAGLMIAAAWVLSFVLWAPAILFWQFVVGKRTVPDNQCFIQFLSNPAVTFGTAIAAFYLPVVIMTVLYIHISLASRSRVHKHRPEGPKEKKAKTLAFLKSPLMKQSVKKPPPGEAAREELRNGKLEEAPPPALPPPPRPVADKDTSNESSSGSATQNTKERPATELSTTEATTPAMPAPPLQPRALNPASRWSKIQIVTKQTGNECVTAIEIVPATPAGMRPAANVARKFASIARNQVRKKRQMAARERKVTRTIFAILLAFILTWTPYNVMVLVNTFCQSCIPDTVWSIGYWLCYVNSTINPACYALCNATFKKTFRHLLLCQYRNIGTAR
Chain of Voltage-gated potassium channel subunit beta-2 (Rattus norvegicus) (P62483 whole entry, looked up): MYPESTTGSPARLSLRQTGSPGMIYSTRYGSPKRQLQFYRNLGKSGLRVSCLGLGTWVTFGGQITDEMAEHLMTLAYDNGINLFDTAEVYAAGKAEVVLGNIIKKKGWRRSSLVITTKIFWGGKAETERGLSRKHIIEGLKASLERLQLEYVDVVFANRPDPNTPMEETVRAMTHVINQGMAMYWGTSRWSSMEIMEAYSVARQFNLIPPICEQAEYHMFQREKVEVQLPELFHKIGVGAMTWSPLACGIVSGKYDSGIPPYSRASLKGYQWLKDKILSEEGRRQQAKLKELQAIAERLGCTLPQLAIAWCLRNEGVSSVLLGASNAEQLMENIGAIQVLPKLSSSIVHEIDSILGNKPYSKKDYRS

Compound	cell count [1]	inhibition [1]	inhibition of aggregation [2]	nuclei count [2] [%]	inhibition [3]	nuclei count [3] [%]	fluorescence slope [4]	NADPH fluorescence slope [5]	fluorescence slope [6]	inhibition [7]	inhibition [8]	inhibition [9]
Cc1ccc(CS(=O)(=O)CCC(=O)N2CCC3(CC2)OCCO3)cc1	463	6% (inactive)	-8.2% (inactive)	111	-31.5% (inactive)	109	-0.573 (inactive)	-6.6e-05 (inactive)	0.00375 (inactive)	13.7% (inactive)	16.9% (inactive)	
O=C1C2CCCN2C(c2ccc(Cl)c(Cl)c2)N1c1ccccn1 (stereo not given)	499	-2.1% (inactive)	0.2% (inactive)	98.4	17.4% (inactive)	101	-0.552 (inactive)	-4e-05 (inactive)	0.00578 (inactive)	17.8% (inactive)	12.7% (inactive)	
CC1CCN2c3nc4ccccn4c(=O)c3CC3(C(=O)N(C)C(=O)N(C)C3=O)C2C1 (stereo not given)	459	-8.6% (inactive)	11.4% (inactive)	76.7	-10% (inactive)	95.1	-0.523 (inactive)	-6.2e-05 (inactive)	0.00473 (inactive)	10.8% (inactive)	16.3% (inactive)	
CC(C)=CCSc1nnc([C@@H](N)Cc2c[nH]c3ccccc23)o1	593	0.9% (inactive)	14.2% (inactive)	101	2.3% (inactive)	92.2	-0.561 (inactive)	2.9e-05 (inactive)	0.00453 (inactive)	5.87% (inactive)	2.18% (inactive)	
Cc1cc(N2C(=O)C3CCCN3C2c2cccc(Cl)c2)no1 (stereo not given)	465	-3.9% (inactive)	8.2% (inactive)	97.3	28.8% (inactive)	91.4	-0.543 (inactive)	-2.7e-05 (inactive)	0.00553 (inactive)	13.2% (inactive)	22.3% (inactive)	
CCN1CCN(c2ncnc3ccc(Br)cc23)CC1	207	2.1% (inactive)	48% (active)	77.2	-79% (inactive)	99.3	-0.583 (inactive)	2.1e-06 (inactive)	0.00395 (inactive)	13.3% (inactive)	8.78% (inactive)	
O=C1CC[C@@]2(O)C3Cc4ccc(O)c5c4C2(CCN3CC2CC2)[C@H]1O5 (stereo not given in full)												-3.7% (inactive)
CCCCn1c(O)c(C(C)=NCCc2ccccc2)c(=O)[nH]c1=O	280	-5.3% (inactive)	16.4% (inactive)	72.1	-114% (inactive)	187	-0.454 (inactive)	-0.000351 (inactive)	0.00293 (inactive)	3.98% (inactive)	-8.74% (inactive)	
O=C(c1ccc2nc3ccc(Cl)cc3c(=O)n2c1)N1CCC2(CC1)OCCO2	758	-20.4% (inactive)	8% (inactive)	110	-56.7% (inactive)	125	-0.0098 (inactive)	1.1e-05 (inactive)	0.00414 (inactive)	-8.72% (inactive)	-12% (inactive)	
Cc1ccc(S(=O)(=O)Cc2ccc(C(=O)N3CCC4(CC3)OCCO4)o2)cc1	602	-6.9% (inactive)	16.1% (inactive)	113	-17.6% (inactive)	102	-0.432 (inactive)	-0.000506 (inactive)	0.00517 (inactive)	-7.38% (inactive)	-9.45% (inactive)	
O=C(CN1CCN(Cc2cccc(Cl)c2)C1=O)N1CCC2(CC1)OCCO2	363	1.1% (inactive)	19.2% (inactive)	73.9	26.2% (inactive)	111	-0.578 (inactive)	-1.5e-05 (inactive)	0.00798 (inactive)	4.07% (inactive)	14% (inactive)	
COc1ccccc1N1CCN(Cc2cccc(OC)c2O)CC1	509	-6% (inactive)	23.5% (inactive)	95.4	-10% (inactive)	85.8	-0.58 (inactive)	-0.000104 (inactive)	0.0035 (inactive)	14.4% (inactive)	12.6% (inactive)	
O=C(Cn1c2c(c(-c3ccccc3Cl)cc1=O)CCC2)N1CCC2(CC1)OCCO2	861	-5% (inactive)	-9% (inactive)	107	-175% (inactive)	125	-0.605 (inactive)	9.7e-06 (inactive)	0.00803 (inactive)	-8.12% (inactive)	-12.2% (inactive)	
Cc1ccc(O)c(CN2CCN(c3ccccc3)CC2)c1	307	1% (inactive)	-4.7% (inactive)	95.9	-91.9% (inactive)	120	-0.202 (inactive)	-1.8e-05 (inactive)	0.00457 (inactive)	12% (inactive)	15.6% (inactive)	
CCCCn1c(O)c(C(C)=Nc2cccc(C(=O)O)c2)c(=O)[nH]c1=O	278	6.8% (inactive)	4.7% (inactive)	75.2	-151% (inactive)	199	-0.604 (inactive)	2.7e-05 (inactive)	0.00369 (inactive)	4.58% (inactive)	3.8% (inactive)	
CCC(C)NC(=O)c1c(N)n(CC2CCCO2)c2nc3ccccc3nc12 (stereo not given)	603	-1.4% (inactive)	-0.7% (inactive)	80.9	-13.3% (inactive)	128	-0.058 (active)	1.6e-05 (inactive)	0.00598 (inactive)	14.8% (inactive)	17.6% (inactive)	
NC(=O)OCCSc1nnc(-c2cccc(C(N)=S)c2)o1	330	3.5% (inactive)	-7.4% (inactive)	107	-48% (inactive)	96.2	-0.541 (inactive)	-9.5e-05 (inactive)	0.00508 (inactive)	17.8% (inactive)	12.8% (inactive)	
COc1ccc(CCNC(=O)c2c(N)n(CCN3CCOCC3)c3nc4ccccc4nc23)cc1	403	9.5% (inactive)	-9.7% (inactive)	90.9	-157% (inactive)	115	-0.454 (inactive)	-7.3e-05 (inactive)	0.00515 (inactive)	-3.7% (inactive)	-28.7% (inactive)	
CC[C@@H](CO)NC(=O)[C@@H]1C=C2c3cccc4[nH]cc(c34)C[C@H]2N(C)C1												-0.368% (inactive)
CC(=NCc1cccnc1)c1c(O)n(Cc2ccccc2)c(=O)[nH]c1=O	421	1.2% (inactive)	-11.9% (inactive)	120	-174% (inactive)	126	-0.492 (inactive)	0.000113 (inactive)	0.0065 (inactive)	9.01% (inactive)	3.95% (inactive)	
